Bioassay records as filed in PubChem.
Only some compounds are listed: those with a hit (about 2.4% of all), similar ones and a draw of the others.
Pol kappa inh – qHTS for Inhibitors of Polymerase Kappa | DNA polymerase kappa (Homo sapiens), Q9UBT6 | purified Pol kappa, fluorescent DNA synthesis assay, 10 min | Potency, µM (doses to about 107 µM), inactives show at the top dose activity, negative = inhibition, most hits filed as inhibitors | hit rate 0.53% among 400,000 | AID 588579, 2011; further: on the % scale 0 is the no-effect control and ±100 the full control effect
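First, compounds were pin-transferred onto 10 nM Pol kappa. After 15 min at room temperature, substrate was added to 50 nM final. Fluorescence was then measured kinetically at 0 and 10 min.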
FEN1 inhibitor – qHTS Assay for the Inhibitors of Human Flap endonuclease 1 (FEN1); Potency, µM (top dose mostly 114 µM), for the others: at the top dose activity change, negative = inhibition, actives largely listed as inhibitors; P39748; hit rate 0.35% among 390,000; Recombinant FEN1 flap cleavage, fluorescence, 15 min; AID 588795, 2011; further: on the % scale 0 is the no-effect control and ±100 the full control effect; nearly all actives have a fitted effect of over 65% in size
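Potency values derive from four-parameter Hill fits of normalized qHTS data. The reaction used 10 nM FEN1 preincubated 15 min at room temperature with compound, then 50 nM DNA substrate, read at 0 and 15 min.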
Tb PGK inh – qHTS Assay to Find Inhibitors of Phosphoglycerate Kinase; AID 602233, 2012; Potency, µM (highest dose often 57.5 µM), for the others: at the highest dose activity change, negative = inhibition, actives largely listed as inhibitors; PGK/GAPDH coupled, Kinase-Glo luminescence, 60 min; hit rate 0.043% among 380,000; further: on the % scale 0 is the no-effect control and ±100 the full control effect; nearly all actives have a fitted effect of over 60% in size
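Luminescent ATP detection (Kinase-Glo Plus) follows a 60-minute room-temperature incubation, with wells lacking PGK as controls. Buffer: 100 mM TEA (pH 7.6), 5 mM MgCl2, 0.01% Tween-20. Coupling enzyme GAPDH (100 nM final) supplies unstable 1,3-BPG in-well.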
Pol iota inh – qHTS for Inhibitors of Polymerase Iota; DNA polymerase iota (Homo sapiens), Q9UNA4; Pol iota fluorescent replication assay, 10 min; Potency, µM (series often up to 115 µM), for the others: at the highest dose activity, negative = inhibition, actives largely listed as inhibitors; hit rate 1% among 390,000
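Pol iota at 10 nM preincubated 15 min with compounds at room temperature; reaction started with fluorescent substrate, 50 nM final. Fluorescence read kinetically at 0 and 10 min; buffer-only wells as negative control.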
POLB inh – qHTS Assay for Inhibitors of DNA Polymerase Beta. Pol beta primer extension/strand displacement, fluorescence kinetic. AID 485314, 2010. hit rate 1.3% among 340,000. P06746. Potency, µM (doses to about 114 µM), for the others: at the top dose activity change, negative = inhibition, usual class: inhibitors; further: on the % scale 0 is the no-effect control and ±100 the full control effect
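Pol beta (10 nM) was preincubated with compound for 15 min at room temperature. The reaction was then started with 50 nM substrate and read immediately and after a further 10 min at room temperature.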
POLH inh – qHTS for Inhibitors of Polymerase Eta | DNA polymerase eta (Homo sapiens), Q9Y253 | recombinant Pol eta, fluorescent DNA replication assay | Potency, µM (titrated, usually from 114 µM), for inactives: at the top dose activity change, negative = inhibition, hits mostly inhibitors | hit rate 1.2% among 390,000 | AID 588591, 2011; further: on the % scale 0 is the no-effect control and ±100 the full control effect
Target sequence (Q9Y253 whole entry, looked up): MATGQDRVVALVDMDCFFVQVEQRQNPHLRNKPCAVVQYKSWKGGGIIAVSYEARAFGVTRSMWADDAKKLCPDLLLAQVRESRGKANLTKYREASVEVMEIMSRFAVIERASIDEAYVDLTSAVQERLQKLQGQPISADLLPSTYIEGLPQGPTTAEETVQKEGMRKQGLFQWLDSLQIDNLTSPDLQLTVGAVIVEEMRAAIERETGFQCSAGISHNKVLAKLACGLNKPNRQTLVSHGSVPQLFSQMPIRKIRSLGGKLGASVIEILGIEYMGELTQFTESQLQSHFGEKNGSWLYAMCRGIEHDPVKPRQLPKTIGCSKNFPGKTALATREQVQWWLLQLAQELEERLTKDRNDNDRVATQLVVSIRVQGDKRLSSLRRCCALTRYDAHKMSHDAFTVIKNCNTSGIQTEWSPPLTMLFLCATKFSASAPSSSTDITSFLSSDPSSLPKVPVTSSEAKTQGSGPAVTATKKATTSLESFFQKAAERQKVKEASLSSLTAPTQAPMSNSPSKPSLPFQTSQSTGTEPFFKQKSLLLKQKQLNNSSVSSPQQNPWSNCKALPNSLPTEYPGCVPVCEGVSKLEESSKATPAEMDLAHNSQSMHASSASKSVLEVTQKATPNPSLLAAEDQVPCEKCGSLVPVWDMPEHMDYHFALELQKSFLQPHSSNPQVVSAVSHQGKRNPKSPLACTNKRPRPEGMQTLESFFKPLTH
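Pol eta at 10 nM preincubated with compounds 15 min at room temperature; reaction started with fluorescent substrate (50 nM final) and read kinetically at 0 and 10 min.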
Starred values were filed as active, the others as inactive; i = inactive; ? = inconclusive; / = no result shown; ! = a repeat was not active; [ ] = dose if it differs, or a comment. The call rests on the fitted dose curve; in most records, active means well fitted curve in the direction sought with a large enough effect; inconclusive means small, poorly fitted or top-dose-only effect, or another doubt; inactive means no such curve, though single readings can be large; an effect the other way counts as inactive or inconclusive. Potency means the concentration at half of the fitted maximal effect.

SMILES	Pol kappa inh	FEN1 inhibitor	Tb PGK inh	Pol iota inh	POLB inh	POLH inh
CC1COC2=C1C(=O)C(=O)c1c2ccc2c1CCCC2(C)C (stereo not given)	28µM*	/	/	/	/	/
NC(=O)OCCCc1ccccc1	0%	-1%	-2%	?	/	-5%
COc1ccccc1N1C(=O)NC(=O)/C(=C/c2ccc3c(c2)Cc2ccccc2-3)C1=O	-3%	79µM*	-16%	?	1%	-20%
COc1ccc2c(c1O)-c1cccc3c1C(C2)N(C)CC3 (stereo not given)	/	/	/	-2%[58.9 µM]	6%[57.1 µM]	-3%[57.1 µM]
Cc1ccc(/C=C2\C(=O)NC(=O)N(Cc3ccccc3Cl)C2=O)o1	?	?	-5%	25µM*	?	79µM*
CC(C)=CCCN1CCC(NC(=O)C(O)(c2ccccc2)C2CCCC2)CC1 (stereo not given)	-4%[60.1 µM]	/	/	/	/	/
Cc1ccsc1/C=C1\C(=O)NC(=S)N(C)C1=O	3%	79µM*	-14%	?	25%	-17%
O=C1OC(c2ccc(O)c(S(=O)(=O)O)c2)(c2ccc(O)c(S(=O)(=O)O)c2)c2c(Br)c(Br)c(Br)c(Br)c21	28µM*	/	/	/	/	/
N#Cc1cc2c(nc1SCC(=O)Nc1cccc(F)c1)C1CCN2CC1	-5%	-10%	2%	1%	32%	0%
[Hg+][c]1ccccc1	2%[19.4 µM]	10µM*	/	14µM*	/	/
CNC(C)C#Cc1ccc2oc3cc(C)c(C)cc3c(=O)c2c1 (stereo not given)	19%	-1%	i	8.9µM*	/	-16%
CCOC(=O)c1c(N)n(CCCOC(=O)c2ccco2)c2nc3ccccc3nc12	-16%	-13%	i	?	0%	-4%
O=c1c2ccccc2[se]n1-c1ccccc1	10%[60.1 µM]	79µM*	-2%	?	3.2µM*!	-6%
N#C/C(=C/c1ccc(O)c(O)c1)C(N)=S	1.7µM*	/	/	/	/	/
O=C1NC(=S)NC(=O)C1=Cc1ccc(OCC(=O)N2CCCC2)cc1	-34%	-16%	-11%	?	50µM*	?
CCOP(=S)(OCC)SCSc1ccc(Cl)cc1	15µM*	/	/	/	/	/
O=C1NC(=O)N(c2ccccc2)C(=O)/C1=C/c1ccc2c(c1)Cc1ccccc1-2	/	/	/	/	-9%	/
COc1ccc(CN2C(=O)NC(=O)/C(=C/c3ccc([N+](=O)[O-])o3)C2=O)cc1	/	/	/	/	6.3µM*	/
ClCCN(CCCl)/C(=C\c1ccccc1)c1ccnc2ccccc12	5%	-24%	/	17%	/	/
CC1OC(O[C@H]2C[C@@H](O)[C@]3(CO)[C@@H]4C(CC[C@]3(O)C2)[C@@]2(O)CC[C@H](C3=CC(=O)OC3)[C@@]2(C)C[C@H]4O)C(O)C(O)C1O (stereo not given in full)	7%[19.4 µM]	/	/	/	/	/
O=C(c1cncc(Br)c1)N1CCN(S(=O)(=O)c2ccc3ccccc3c2)CC1	-6%	-12%	-8%	49%	/	-11%
CC(=O)C(O)C(c1ccccc1)c1c(O)c2ccccc2oc1=O (stereo not given)	15%[60.1 µM]	/	/	/	/	/
Cc1ccc(C=C2C(Cl)=C(Cl)C(Cl)=C2Cl)cc1	16µM*	?	-26%	2.8µM*	4µM*	11µM*
Cc1ccc2c(c1)N(N=O)CCC2	-2%	-1%	9%	27%	3%	89µM*
CO[C@H]1[C@@H](O)CC(OC2[C@@H](O)CC(OC3[C@@H](O)C[C@H](OC4CC[C@@]5(C)C(CCC6C5CC(O)[C@]5(C)[C@H](C7=CC(=O)OC7)CCC65O)C4)O[C@@H]3C)O[C@@H]2C)O[C@@H]1C (stereo not given in full)	0%[19.4 µM]	/	/	/	/	/
SMILES	Pol kappa inh	FEN1 inhibitor	Tb PGK inh	Pol iota inh	POLB inh	POLH inh
CC(C)c1ccc(Cc2cn3cc(-c4cc5ccccc5oc4=O)nc3s2)cc1	5%	12%	7%	49%	-1%	-16%
Cc1ccc(-n2c(C)cc(/C=C3/C(=O)NC(=O)N(C)C3=O)c2C)cc1	-10%	3%	4%	?	5%	-3%
Cc1ccc(/C=C2\C(=O)NC(=O)N(CCc3ccc(F)cc3)C2=O)s1	-3%	-1%	4%	112%	0%	-1%
CCOP(=O)(OCC)C(O)c1ccccc1 (stereo not given)	-7%	16%	7%	12%	?	-5%
C[C@@H]1CC[C@H]2[C@H](C)[C@H]3CC[C@@]4(O)[C@@H]5CC(=O)[C@H]6CC(=O)CC[C@]6(C)[C@H]5C[C@H]4[C@@H]3CN2C1	17%[60.1 µM]	/	/	/	/	/
Cc1ccc(F)cc1NC(=O)c1ccc(Cn2nc(N3CCN(c4ccccc4)CC3)ccc2=O)o1	-11%	-1%	-4%	?	?	79µM*
O=C(CCCN1CCC2(CC1)C(=O)N(Cc1cccc(F)c1)CN2c1ccccc1)c1ccc(F)cc1	-1%[19.4 µM]	/	/	/	/	/
CC1Oc2cc3c(-c4c(O)cc(O)c5c(O)c6c(cc45)OC(C)C(C)C6=O)c(O)cc(O)c3c(O)c2C(=O)C1C (stereo not given)	35µM*	14µM*	-2%	4µM*	35µM*	7.1µM*
C[C@H]1O[C@@H](O[C@H]2[C@@H](O)C[C@@H](O[C@H]3[C@@H](O)C[C@H](O[C@H]4CC[C@@]5(C)[C@H](CC[C@@H]6[C@@H]5CC[C@]5(C)[C@@H](C7=CC(=O)OC7)CC[C@]65O)C4)O[C@@H]3C)O[C@@H]2C)C[C@H](O)[C@@H]1O	/	18%	/	/	/	/
COc1ccc(N2C(=O)/C(=C/c3cc(C)n(-c4ccc(C)cn4)c3C)C(=O)NC2=S)c(OC)c1	0%	-5%	/	1%	1%	?
O=[N+]([O-])c1ccc(N(CCO)CCO)c2c1no[n+]2[O-]	/	/	-25%	/	/	28µM*
O=C1NC(=O)C(=Cc2ccc(OCCOc3ccc([N+](=O)[O-])cc3)cc2)C(=O)N1	-34%	?	-18%	?	?	79µM*
Cc1cccc(O)c1	62%[60.1 µM]	/	/	/	/	/
O=C(O)c1cc([N+](=O)[O-])cc([N+](=O)[O-])c1O	15%[60.1 µM]	/	/	/	/	/
CN(C)c1ccc(/C=C2/C(=O)NC(=O)N(CCc3ccc(F)cc3)C2=O)cc1	0%	-18%	/	-16%	13%	1%
